Measurements taken from PubChem BioAssay (NCI).
Compounds without any hit were thinned out: in the full panel of roughly 83,000, 20% have a hit.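 Values shown are percent growth following 48 h exposure of cells in 96-well plates to a single concentration of compound; below 10 was considered active.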 The source made the active and inactive calls.

Test system: NCI-H23 lung
Test: NCI-60 one-dose screen, 48 h (100 = growth as untreated, 0 = no growth, -100 = all killed)
Settings: 10 µM

SMILES | growth
COc1ccc(C(C)C=O)cc1 (stereo not drawn) | 106% (inactive)
CCCNc1ccc(C2=NCCCN2)cc1 | 95.6% (inactive)
CC1(C)/C(=C\CO)C2CCC1C2 (stereo not drawn) | 103% (inactive)
CCC(=O)Oc1ccc(OC)cc1 | 108% (inactive)
CCOC(=O)C/C(C)=N\O | 100% (inactive)
CCCCN(CCCC)CCCO | 104% (inactive)
O=C(Nc1ccccc1C(=O)NCC1CC1)c1cccs1 | 109% (inactive)
CC(=O)Nc1ccc(NC(C)=O)c2c1C(=O)c1ccccc1C2=O | 89.5% (inactive)
O=C(N/N=C\c1cc(Br)cc(Br)c1O)N/N=C/c1cc(Br)cc(Br)c1O | 67.1% (inactive)
O=C(O)c1ccc(S(=O)(=O)O)cc1 | 101% (inactive)
CCOC(=O)/C(C#N)=C/c1cccc(C)c1 | 99.5% (inactive)
O=C(Nc1ccccc1)OCCc1ccccc1 | 108% (inactive)
COCCCNC(=O)c1nnn2c1nc(N)c1cc(Cl)ccc12 | 98.4% (inactive)
NC(CSC(c1ccccc1)(c1ccccc1)c1ccccc1)C(=O)O (stereo not drawn) | 61.3% (inactive)
OCc1cccc2ccccc12 | 101% (inactive)
CN(C)c1ccc(C(c2ccc(O)cc2)c2ccc(N(C)C)cc2)cc1 | 104% (inactive)
COc1cc2c(cc1OC)[C@H](C(=O)O)[C@@H](c1ccc(OC(C)C)c(OC)c1)N(C)C2=O | 96.8% (inactive)
NC(C(=O)O)c1ccc([N+](=O)[O-])cc1 (stereo not drawn) | 105% (inactive)
Cc1ccc(Cl)cc1NC(=O)N(C)CCO | 110% (inactive)
CCC/C=C(\C)C(C)(C#N)C(=O)OCC (stereo not drawn) | 116% (inactive)

SMILES | growth
COc1cc(/C=C/C(=O)c2ccccc2)cc(OC)c1OC | 78.1% (inactive)
O=C1c2ccccc2C(=O)c2c1ccc(C(=O)O)c2[N+](=O)[O-] | 101% (inactive)
CC1=CC(C)(C)NC(=S)N1c1ccc(S(=O)(=O)O)c2cccc(S(=O)(=O)O)c12 | 101% (inactive)
COC(=O)Nc1nc2ccc(C(=O)c3ccc(F)cc3)cc2[nH]1 | 31.8% (inactive)
C=CC(=O)OCCCCCCCC | 105% (inactive)
O=[N+]([O-])c1ccc(Cl)c(S(=O)(=O)O)c1 | 103% (inactive)
CN(C)C(C)(C)CC(C)(C)C | 103% (inactive)
N#CC(=Nc1cccc(F)c1)C1=C(O)c2ccccc2C1=O | 94.8% (inactive)
Cc1c(O)cnc2nn(-c3ccccc3)c(=N)n12 | 102% (inactive)
O=c1[nH]n(-c2ccccc2)c(=O)cc1Cl | 106% (inactive)
O=C(NCO)c1ccccc1 | 109% (inactive)
COc1cc(CCN=Cc2ccccc2O)c([N+](=O)[O-])cc1OC | 100% (inactive)
CC[N+](C)(CC)CCO | 107% (inactive)
COc1cc(C(N)=O)cc(OC)c1OC | 101% (inactive)
COC(=O)CCCCC1=CCC2C(=O)C=C(O)C2C1 (stereo not drawn) | 100% (inactive)
CC(C)(C)n1nc(C2CC2)c(Br)c1NC(=O)c1ccccc1F | 117% (inactive)
C=CCNc1nnc(C)s1 | 98.1% (inactive)
COc1cc(/C=N\Nc2ccccc2)ccc1OC(=O)c1ccccc1 | 79.5% (inactive)
COC(=O)c1ccc(NC(=O)CCl)cc1 | 85.3% (inactive)

Test system: NCI-H226 lung
Test: as above
Settings: 10 µM

SMILES | growth
COc1ccc(C(C)C=O)cc1 (stereo not drawn) | 111% (inactive)
CCCNc1ccc(C2=NCCCN2)cc1 | 104% (inactive)
CC1(C)/C(=C\CO)C2CCC1C2 (stereo not drawn) | 98.1% (inactive)
CCC(=O)Oc1ccc(OC)cc1 | 105% (inactive)
CCOC(=O)C/C(C)=N\O | 98.4% (inactive)
CCCCN(CCCC)CCCO | 104% (inactive)
O=C(Nc1ccccc1C(=O)NCC1CC1)c1cccs1 | 88.1% (inactive)
CC(=O)Nc1ccc(NC(C)=O)c2c1C(=O)c1ccccc1C2=O | 81.7% (inactive)
O=C(N/N=C\c1cc(Br)cc(Br)c1O)N/N=C/c1cc(Br)cc(Br)c1O | 50.6% (inactive)
O=C(O)c1ccc(S(=O)(=O)O)cc1 | 99.6% (inactive)
CCOC(=O)/C(C#N)=C/c1cccc(C)c1 | 109% (inactive)
O=C(Nc1ccccc1)OCCc1ccccc1 | 103% (inactive)
COCCCNC(=O)c1nnn2c1nc(N)c1cc(Cl)ccc12 | 94.1% (inactive)
NC(CSC(c1ccccc1)(c1ccccc1)c1ccccc1)C(=O)O (stereo not drawn) | 87.6% (inactive)
OCc1cccc2ccccc12 | 112% (inactive)
CN(C)c1ccc(C(c2ccc(O)cc2)c2ccc(N(C)C)cc2)cc1 | 92.9% (inactive)
COc1cc2c(cc1OC)[C@H](C(=O)O)[C@@H](c1ccc(OC(C)C)c(OC)c1)N(C)C2=O | 89.9% (inactive)
NC(C(=O)O)c1ccc([N+](=O)[O-])cc1 (stereo not drawn) | 103% (inactive)
Cc1ccc(Cl)cc1NC(=O)N(C)CCO | 115% (inactive)
CCC/C=C(\C)C(C)(C#N)C(=O)OCC (stereo not drawn) | 101% (inactive)

SMILES | growth
COc1cc(/C=C/C(=O)c2ccccc2)cc(OC)c1OC | 98.7% (inactive)
O=C1c2ccccc2C(=O)c2c1ccc(C(=O)O)c2[N+](=O)[O-] | 107% (inactive)
CC1=CC(C)(C)NC(=S)N1c1ccc(S(=O)(=O)O)c2cccc(S(=O)(=O)O)c12 | 100% (inactive)
COC(=O)Nc1nc2ccc(C(=O)c3ccc(F)cc3)cc2[nH]1 | 145% (inactive)
C=CC(=O)OCCCCCCCC | 98.9% (inactive)
O=[N+]([O-])c1ccc(Cl)c(S(=O)(=O)O)c1 | 109% (inactive)
CN(C)C(C)(C)CC(C)(C)C | 99.7% (inactive)
N#CC(=Nc1cccc(F)c1)C1=C(O)c2ccccc2C1=O | 79.6% (inactive)
Cc1c(O)cnc2nn(-c3ccccc3)c(=N)n12 | 100% (inactive)
O=c1[nH]n(-c2ccccc2)c(=O)cc1Cl | 93.6% (inactive)
O=C(NCO)c1ccccc1 | 101% (inactive)
COc1cc(CCN=Cc2ccccc2O)c([N+](=O)[O-])cc1OC | 104% (inactive)
CC[N+](C)(CC)CCO | 92.7% (inactive)
COc1cc(C(N)=O)cc(OC)c1OC | 102% (inactive)
COC(=O)CCCCC1=CCC2C(=O)C=C(O)C2C1 (stereo not drawn) | 102% (inactive)
CC(C)(C)n1nc(C2CC2)c(Br)c1NC(=O)c1ccccc1F | 102% (inactive)
C=CCNc1nnc(C)s1 | 99.8% (inactive)
COc1cc(/C=N\Nc2ccccc2)ccc1OC(=O)c1ccccc1 | 74.9% (inactive)
COC(=O)c1ccc(NC(=O)CCl)cc1 | 118% (inactive)
